This is an account of results in PubChem BioAssay.

One assay addresses Albumin (Bos taurus) (UniProt P02769). As to the kind of experiment: bovine serum albumin binders on microarray, profiling panel, artefact control for SMM control protein annotation, biochemical, small-molecule microarray, Alexa647 label, 635/667 nm fluorescence (AID 1118).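 Also: score merges 667 nm emission intensity and signal-to-noise per printed compound spot.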 The following applies: BSA-A647 binding, fluorescence 635 nm, higher = more signal.
Assay [1] can be described thus: small-molecule microarray binders of probe aXIP, primary screen, biochemical, NeuroSMM set, 635/667 nm fluorescence (AID 1119).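 Also: probe is the protein aXip251-270 applied at 1 µg/mL to compound-printed slides; binding of probe to printed compounds measured as 667 nm fluorescence plus signal to noise.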 The following applies: higher = more signal, called active from +8 up or from −8 down.
Assay [2] can be described thus: small-molecule binders of probe aNOTCH3, primary screen, biochemical, small-molecule microarray, 635/667 nm fluorescence (AID 1120).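 Also: probe is a biotin-tagged antibody raised against NOTCH3 rather than NOTCH3 protein; score merges spot fluorescence near 667 nm with spot signal to noise.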 The note with it: higher = more signal.
Assay [3] can be described thus: small-molecule binders of probe aNOTCH2, primary screen, biochemical, small-molecule microarray, 635/667 nm fluorescence (AID 1121).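 Also: score merges feature fluorescence read at 667 nm with its signal to noise.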 The following applies: higher = more signal.
In assay [4] the target is Carbonic anhydrase 2 (Homo sapiens) (UniProt P00918). Kind of assay: CAII small-molecule binders, profiling panel, biochemical, small-molecule microarray, Alexa647-labelled CAII (AID 1122). The note with it: CAII-A647 binding fluorescence, higher = more signal.
A short description of assay [5]: COS7 lysate on small-molecule microarray, probe aHis, 635 nm (AID 1123).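 Also: z-score combines 667nm fluorescence intensity with signal-to-noise per printed compound spot.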 The following applies: COS7 cell lysate, fluorescence, higher = more signal.
The nature of assay [6]: compound binding in COS7 lysate, probe aLAP1, primary screen, cell lysate, small-molecule microarray (AID 1124).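 Also: lysate comes from COS7 cells expressing LAP1 and is applied at 0.3 µg/mL; score merges spot fluorescence near 667 nm with signal-to-noise over triplicate slides.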 The following applies: probe aLAP1, fluorescence, higher = more signal.
The next assay has as its system Sam68 (KHDRBS1). Kind of assay: Sam68 small-molecule binders, primary screen, biochemical, small-molecule microarray, 635 nm fluorescence (AID 1125).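 Also: score merges 667 nm channel intensity with signal to noise over triplicate slides.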 The following applies: small-molecule microarray binding, higher = more signal.
In assay [7] the test system is Chordin-like protein 2 (CHRDL2). Kind of assay: CHRDL2 small-molecule binders, primary screen, biochemical, small-molecule microarray, 635 nm fluorescence (AID 1126).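 Also: printed compound slides probed with Chrdl2 protein at 4 µg/mL for 1 h at 4 C; score merges 667 nm emission intensity with signal to noise over three replicate slides.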 The following applies: small-molecule microarray binding, fluorescence 635 nm; higher = more signal.
Assay [8] has as its target Concanavalin-A (Canavalia ensiformis) (UniProt P02866). Kind of assay: ConA small-molecule binders, primary screen, artefact control for SMM control protein annotation, biochemical, small-molecule microarray, Alexa647 label, 635 nm (AID 1127).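 Also: z combines 667 nm emission intensity with signal-to-noise across three replicate slides.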 The note with it: ConA-A647 binding fluorescence, higher = more signal.

Active and inactive are the calls of the source.

Albumin (Bos taurus), sequence (P02769 whole entry, looked up): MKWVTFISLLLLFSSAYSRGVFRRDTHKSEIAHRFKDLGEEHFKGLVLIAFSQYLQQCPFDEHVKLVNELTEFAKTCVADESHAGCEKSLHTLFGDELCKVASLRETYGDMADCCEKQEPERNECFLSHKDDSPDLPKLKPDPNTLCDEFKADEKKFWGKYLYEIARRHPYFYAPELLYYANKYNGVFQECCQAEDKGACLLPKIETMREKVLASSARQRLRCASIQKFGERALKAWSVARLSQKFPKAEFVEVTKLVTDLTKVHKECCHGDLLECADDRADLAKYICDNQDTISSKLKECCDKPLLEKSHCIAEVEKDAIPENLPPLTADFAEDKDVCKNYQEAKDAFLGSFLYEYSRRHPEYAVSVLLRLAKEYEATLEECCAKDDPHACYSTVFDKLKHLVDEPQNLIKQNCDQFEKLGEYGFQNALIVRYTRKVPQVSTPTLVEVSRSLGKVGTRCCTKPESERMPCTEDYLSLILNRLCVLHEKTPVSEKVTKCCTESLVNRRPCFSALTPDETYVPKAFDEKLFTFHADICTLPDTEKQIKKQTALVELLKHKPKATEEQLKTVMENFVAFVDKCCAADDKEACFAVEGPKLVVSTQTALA
Concanavalin-A (Canavalia ensiformis), sequence (P02866 whole entry, looked up): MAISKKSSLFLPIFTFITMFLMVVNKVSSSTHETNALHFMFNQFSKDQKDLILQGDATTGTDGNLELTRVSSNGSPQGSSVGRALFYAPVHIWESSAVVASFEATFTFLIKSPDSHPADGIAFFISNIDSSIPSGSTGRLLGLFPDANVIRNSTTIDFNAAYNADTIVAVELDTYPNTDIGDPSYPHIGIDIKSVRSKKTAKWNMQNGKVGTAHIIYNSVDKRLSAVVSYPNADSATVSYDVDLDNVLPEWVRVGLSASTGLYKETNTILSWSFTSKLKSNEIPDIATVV

With `COc1ccc([Si](C)(C)[C@@H]2[C@@H](CCO)O[C@]3(C(=O)N(Cc4ccccc4)c4ccc(N5C(=O)c6ccccc6Oc6ccccc65)cc43)[C@H]2C)cc1`, the composite z-score was 0.208 with Albumin (Bos taurus); -0.192 in assay [2]; -0.155 in assay [3]; -0.0035 in assay [4]; 0.981 in assay [5]; -0.0345 in assay [6]. The composite z-score in the assay with Sam68 (KHDRBS1) is -0.809; in [7], -1.36; in [8] it was 0.718. Also, the composite Z-score in assay [1] was 0.304 (inactive).

Regarding `C[N+](C)(C)CCCCCCNC(=O)[C@H]1C[C@H]2C(=O)NCC(=O)N2[C@H]1c1cccc(OCCO)c1`, the composite z-score was -0.27 with Albumin (Bos taurus); 0.11 in [2]; -0.0877 in [3]; 0.594 in [4]; 1.05 in assay [5]; 0.662 in [6]. Also, the composite z-score in the assay on Sam68 (KHDRBS1) is 0.562; in assay [7] it was 1.36; in [8], 0.907. For the same molecule, the composite Z-score in [1] was 0.536 (inactive).

For the molecule `C=CCNC(=O)[C@@H]1[C@H]2C(=O)O[C@H](c3ccccc3)[C@H](c3ccccc3)N2[C@H](c2ccc(O)cc2)[C@@]12C(=O)Nc1ccc(C#CC3(O)CCCCCC3)cc12`, the composite z-score in the assay with Albumin (Bos taurus) was -0.277; in assay [2], 0.39; in [3], -0.179; in assay [4], 0.653; in [5], 1.04; in [6], 0.107. Further, the composite z-score was -0.133 in the assay on Sam68 (KHDRBS1), 0.227 in [7] and -0.197 in assay [8]. In assay [1], the composite Z-score was 0.156 (inactive).

In the case of `COc1ccc(CCNC(=O)[C@@]2(Sc3ccc(C)cc3)CC(=O)N(C(C)C)[C@@H]2c2ccc(CO)cc2)cc1`, the composite z-score in the assay with Albumin (Bos taurus) was 0.566; in assay [2], -0.39; in assay [3], -0.124; in [4], 0.7; in assay [5], 0.239; in assay [6], 0.0112. The composite z-score in the assay with Sam68 (KHDRBS1) is -0.346; in [7] it was -2.15; in assay [8] it was -0.277. Besides, in assay [1], the composite Z-score was 0.397 (inactive).

On to `C=CCC(OC(C)=O)[C@@H]1[C@@H](N(Cc2ccc(-c3cccc(C(F)(F)F)c3)o2)C(=O)Cc2ccc(OC)cc2)c2cc(OCCCO)ccc2N1C(=O)c1ccc2ccccc2n1` (stereo not given in full), for which the composite z-score in the assay with Albumin (Bos taurus) is -0.739; in assay [2], -0.0311; in assay [3], -0.0956; in assay [4] it was -0.165; in [5], 0.516; in assay [6] it was -0.136. Also, the composite z-score in the assay on Sam68 (KHDRBS1) was -1.29; in [7], 0.763; in assay [8], -0.388. Moreover, in assay [1], the composite Z-score is -0.117 (inactive).

Take `C=CCC(OC(C)=O)[C@@H]1[C@@H](N(Cc2cccc3ccccc23)C(=O)c2cccc3ccccc23)c2cc(OCCCO)ccc2N1C(=O)Cc1ccc2ccccc2c1` (stereo not given in full): the composite z-score in the assay with Albumin (Bos taurus) is -0.351; in assay [2], -0.128; in assay [3] it was -0.147; in assay [4], -0.272; in [5], -0.331; in assay [6] it was -0.397. Also, the figures for the composite z-score (with Sam68 (KHDRBS1); in assay [7]; in [8]) were -0.0418, 0.295 and -0.508, respectively. Also, in assay [1], the composite Z-score was -0.745 (inactive).

As for `CCOC(=O)C[C@H]1[C@H](OC(=O)c2ccc(-c3ccccc3)cc2)[C@@H](NC(=O)c2ccc3ccccc3c2)c2cc(OCCCO)ccc2N1C(=O)c1ccccc1`, the composite z-score with Albumin (Bos taurus) is 0.571; in assay [2], 0.0351; in [3], -0.132; in assay [4], 0.119; in assay [5], 0.916; in assay [6] it was 0.14. The composite z-score with Sam68 (KHDRBS1) was 1.16; in assay [7] it was -0.126; in assay [8] it was 0.353. Further, the composite Z-score in assay [1] is 1.03 (inactive).

With `C=CCC(OC(C)=O)[C@@H]1[C@@H](N(Cc2ccc(-c3cccc(C(F)(F)F)c3)o2)C(=O)Cc2ccc(F)cc2)c2cc(OCCCO)ccc2N1C(=O)c1ccc2ccccc2c1` (stereo not given in full), the composite z-score in the assay with Albumin (Bos taurus) is -0.229; in assay [2], -0.0813; in assay [3] it was -0.117; in assay [4], -0.351; in assay [5] it was 0.0261; in assay [6], -0.211. The results for the composite z-score (in the assay with Sam68 (KHDRBS1); in assay [7]; in assay [8]) were -0.749, -0.0715 and -1.35, respectively. For the same molecule, the composite Z-score in assay [1] is -0.0127 (inactive).

Turning to `COc1cc2c(cc1O)C(c1ccc(CN3CCCC3)cc1)N(Cc1cccc(OC(F)(F)F)c1)CC2` (stereo not given), the composite z-score was 0.771 with Albumin (Bos taurus); -0.0795 in assay [2]; -0.207 in assay [3]; 0.546 in assay [4]; 1.72 in assay [5]; 0.637 in assay [6]. Further, the values for the composite z-score (in the assay on Sam68 (KHDRBS1); in assay [7]; in assay [8]) were 0.658, 0.73 and -0.328, respectively. For the same molecule, the composite Z-score in [1] is 0.339 (inactive).

Regarding `C[C@@H](OCc1ccccc1)C1NC(=O)[C@@]23C(=O)N[C@@H](Cc4ccccc4)C2[C@H](C)[C@@]2(C)O[C@H]2C3/C=C/C/C=C\CNC(=O)[C@H](Cc2ccccc2)NC1=O` (stereo not given in full), the composite z-score with Albumin (Bos taurus) was 0.126; in [2] it was -0.0026; in [3] it was -0.153; in [4] it was 0.618; in assay [5] it was 0.332; in [6], -0.149. The composite z-score in the assay on Sam68 (KHDRBS1) was -0.24; in [7], 0.665; in [8] it was -0.052. Moreover, in [1], the composite Z-score is 0.069 (inactive).

As to `CC(C)CNC(=O)[C@@H]1c2ccccc2C(=O)N(Cc2ccccc2Cl)[C@H]1c1ccc(CO)cc1`, the composite z-score in the assay with Albumin (Bos taurus) was -0.261; in [2], -0.212; in assay [3] it was -0.0404; in assay [4], 0.687; in assay [5], 1.57; in assay [6], 0.397. Also, the composite z-score in the assay with Sam68 (KHDRBS1) was -0.537; in assay [7], -0.686; in [8], -1.68. The composite Z-score in [1] was 0.191 (inactive).

`C=CCOC(=O)[C@H]1[C@@H]2C(=O)O[C@@H](c3ccccc3)[C@@H](c3ccccc3)N2[C@@H](c2ccc(OCCOC(=O)[C@@H]3C[C@@H]4C(=O)N[C@@H](Cc5ccccc5)C(=O)N4[C@@H]3c3ccc(O)cc3)cc2)[C@]12C(=O)Nc1ccccc12`: the composite z-score with Albumin (Bos taurus) was 0.527; in assay [2], 0.0382; in assay [3] it was -0.181; in [4] it was 0.67; in [5] it was 1.74; in assay [6], 0.509. Further, the composite z-score in the assay on Sam68 (KHDRBS1) turned out to be 1.3; in assay [7], 1.11; in [8], 1.16. In addition, the composite Z-score in [1] was 0.129 (inactive).

On to `COCCOC(=O)N1C(=O)[C@@]2(c3cc(C#CCC(C(=O)OC)C(=O)OC)ccc31)[C@H](C(=O)N1CCc3cc(OC)c(OC)cc3C1)[C@H]1C(=O)O[C@H](c3ccccc3)[C@H](c3ccccc3)N1[C@@H]2c1ccc(O)cc1`, for which the composite z-score with Albumin (Bos taurus) was -0.129; in assay [2], 0.23; in assay [3], -0.0715; in assay [4], 0.213; in assay [5] it was 1.72; in [6], 0.617. Also, the composite z-score was 1.17 in the assay with Sam68 (KHDRBS1), 1.05 in assay [7] and 0.919 in assay [8]. Moreover, the composite Z-score in assay [1] is 0.131 (inactive).

In the case of `CCCC[C@@H]1C[C@H]1[C@@H](NC(=O)Cc1ccccc1)c1ccc(Cl)cc1`, the composite z-score was 1.1 with Albumin (Bos taurus); 0.532 in [2]; -0.129 in assay [3]; 0.69 in assay [4]; 2.76 in assay [5]; 0.323 in assay [6]. The composite z-score was 1.31 with Sam68 (KHDRBS1), -1.01 in [7] and 1.16 in assay [8]. In addition, the composite Z-score in [1] is 0.491 (inactive).
